# Measured values from PubChem BioAssay (NCI).
# Compounds without any hit were thinned out: in the full panel of roughly 83,000, 20% have a hit.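 Each cell line was grown in a 96-well plate and treated with one concentration of compound for 48 hours. Values below 10 were considered active.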 Values without a mark were called inactive. Calls of active or inactive are those of the source.
# Legend:
# Assay in all cases: NCI-60 one-dose screen, 48 h (100 = growth as untreated, 0 = no growth, -100 = all killed)
# Conditions in all cases: 10 µM unless noted
# DU-145 prostate = tested on: DU-145 prostate
# K-562 leukemia = tested on: K-562 leukemia
# MALME-3M melanoma = tested on: MALME-3M melanoma
# MDA-MB-231 breast = tested on: MDA-MB-231 breast
# SF-268 CNS = tested on: SF-268 CNS
# SF-295 CNS = tested on: SF-295 CNS
# SF-539 CNS = tested on: SF-539 CNS
# UACC-257 melanoma = tested on: UACC-257 melanoma
# RXF 393 renal = tested on: RXF 393 renal
# M14 melanoma = tested on: M14 melanoma
Structure (SMILES),growth (DU-145 prostate),growth (K-562 leukemia),growth (MALME-3M melanoma),growth (MDA-MB-231 breast),growth (SF-268 CNS),growth (SF-295 CNS),growth (SF-539 CNS),growth (UACC-257 melanoma),growth (RXF 393 renal),growth (M14 melanoma)
CCCCCc1ccc(S(=O)(=O)Nc2cc(-c3csc(NC(=O)CN4CCN(CCO)CC4)n3)ccc2OC)cc1,49.1%,2.84% (active),-80.9% (active),12.6%,59.8%,-23.1% (active),-69.2% (active),-31.4% (active),–,–
C=CCn1c(SCC(=O)Nc2ccc(C(=O)/C=C/c3cc(OC)c(OC)c(OC)c3)cc2)nnc1-c1c[nH]c2ccccc12,13.2%,3.04% (active),68.6%,23%,33.1%,68.1%,-16.2% (active),73%,–,–
COc1cc(Cn2cc3c(c2)-c2onc(CN4CCCC4)c2CC3)cc(OC)c1OC,75.6%,59.9%,66.5%,91.3%,91.4%,85.8%,92.7%,97.1%,–,–
CCCCCc1ccc(S(=O)(=O)Nc2cccc(-c3csc(NC(=O)CCCCCN4CCN(CCO)CC4)n3)c2)cc1,83%,-21.3% (active),29.8%,75.7%,83.2%,91.5%,67.3%,86.7%,–,–
CCOC(=O)C(=O)CC(=O)N1C(=S)NC(=O)C1CC(C)C (stereo unspecified),108%,107%,101%,101%,94.8%,102%,96.1%,102%,–,–
N#Cc1cccc(CN2CCC3=C(C2)C(=O)N(Cc2ccc(Cl)cc2)C2=NCCN23)c1,28.5%,23.3%,50.4%,31.7%,36%,8.53% (active),41.7%,10.7%,–,–
COc1ccc2c(c1)c(CC(=O)[Se]CC(=O)O)c(C)n2C(=O)c1ccc(Cl)cc1,85%,95.8%,112%,54.1%,64.1%,11.1%,66.8%,110%,–,–
CCOC(=O)c1c(NC(=O)c2ccccc2C(F)(F)F)sc2c1CCC(=O)C2,95.3%,12.8%,73%,15.2%,22.9%,41.6%,-6.66% (active),98.9%,–,–
C=CCn1c(-c2nc3ccc(C(=C(C#N)C#N)c4ccccc4)cc3[nH]2)cc2cc(Br)ccc21,72.4%,23.7%,84.1%,58.3%,62.9%,43.1%,65.3%,70.9%,–,–
CN(C)CCNC(=O)c1ccc(-c2nc3ccc4[nH]ncc4c3c3c2CCC3)cc1,5.47% (active),11.3%,-0.0162% (active),-2.41% (active),-8.73% (active),2.24% (active),-31.2% (active),47.7%,–,–
COc1cc(OC)cc(C(=O)Nc2sc3c(c2C(N)=O)CCC(=O)C3)c1,99.4%,–,–,52.4%,30.7%,65.3%,16.6%,53.2%,85.1%,22.9%
Cc1nn(-c2ccccc2)c2ncnc(N/N=C/c3ccccc3)c12,91.2%,78.5%,–,109%,91.7%,108%,103%,113%,91.3%,103%
CC(C)(C)c1ccc(C(=O)Nc2sc3c(c2C(N)=O)CC/C(=N\O)C3)cc1,42.2%,7.83% (active),–,14.1%,32%,16.8%,21.6%,5.76% (active),-14.3% (active),25%
CCN1CCN(C(=O)[C@]23CCC(C)(C)C[C@H]2C2=CC[C@@H]4[C@@]5(C)Cc6c([nH]c7ccccc67)C(C)(C)[C@@H]5CC[C@@]4(C)[C@]2(C)CC3)CC1,83.3%,–,–,74.1%,90.1%,91.9%,94%,88.2%,75.9%,84.5%
NC(=O)c1cccc(C#CCNC[C@H]2C[C@@H](n3ccc4c(Cl)ncnc43)[C@H](O)[C@@H]2O)c1,108%,111%,–,101%,102%,105%,98.9%,98.2%,107%,104%
CCO/C=N/C1=C(C#N)C(c2ccc(Cl)cc2)c2sc3c(CC)cccc3c2O1 (stereo unspecified),13.6%,11.4%,–,37.2%,58.3%,-12.1% (active),-3.86% (active),70.3%,-27.7% (active),8.6% (active)
CC(C)(C)c1ccc(C(=O)Nc2nc3ccc(O)cc3s2)cc1,48.2%,8.79% (active),–,69.5%,55.9%,3.43% (active),38.1%,31.8%,46.3%,14.3%
C#CCC#CCN1CCC[C@H]1C(=O)NCC(=O)OC,105%,98.1%,–,106%,108%,107%,105%,93.7%,105%,107%
NC(N)=Nc1ccc(Oc2cccc(Nc3ccc(Cl)c(C(F)(F)F)c3)c2)cn1,-93.4% (active),-43.5% (active),–,-58.1% (active),17.7%,-84.7% (active),15.9%,-26.1% (active),-3.9% (active),-62.4% (active)
CC(C)(C)c1ccc(CC(=O)Nc2sc3c(c2C(N)=O)CCC(=O)C3)cc1,26.4%,–,–,-20.2% (active),26%,10.1%,-36.4% (active),-10.8% (active),-12.5% (active),7.16% (active)
CCc1cccc2c3c(sc12)C(c1ccc(Cl)cc1)C(C#N)=C(/N=C/c1ccc(Cl)cc1)O3 (stereo unspecified),12.1%,10%,–,33.8%,58.3%,-22.7% (active),-7.57% (active),60.4%,-31% (active),1.34% (active)
CNC1CCc2c(sc(NC(=O)c3ccc(C(C)(C)C)cc3)c2C(N)=O)C1 (stereo unspecified),44.7%,-10% (active),–,56.8%,79%,-70.9% (active),75.8%,56.2%,59.5%,52.8%
C#CCOC(=O)[C@@H]1CCCN1CC#C,92%,76.8%,–,84.6%,76.9%,102%,90.2%,97.3%,81.7%,98.4%
O=C(CN1CCN(c2cc(=O)n(-c3ccccc3)c3ccccc23)CC1)Nc1cccc(C(F)(F)F)c1,64.7%,23.4%,–,68.7%,66.2%,59%,71.5%,38.8%,62.2%,60.5%
Nc1nc(N)c2c(n1)NC(c1ccc(Cl)cc1)CC(c1ccc(Nc3nc(NCCO)nc(N4CCOCC4)n3)cc1)=N2 (stereo unspecified),86.1%,31.1%,–,80.5%,61.8%,76.2%,78.4%,84.6%,61.2%,88.1%
NC(N)=Nc1ccc(Oc2cccc(Nc3cccc(C(F)(F)F)c3)c2)cn1,-10.7% (active),-47.3% (active),–,12%,49.3%,-86.1% (active),70.8%,25.8%,2.79% (active),5.01% (active)
Cc1nn(-c2ccccc2)c2ncnc(N/N=C/c3ccccc3O)c12,21%,15%,–,29.7%,8.32% (active),7.98% (active),-1.39% (active),9.8% (active),-20.4% (active),0.329% (active)
COc1cccc(C(=O)Nc2cccc(C#Cc3cccc4[nH]nc(N)c34)c2)c1,70.8%,–,79.4%,38.6%,53%,54.9%,36.1%,82.8%,-19.5% (active),32.6%
C=CCn1c(SCC(=O)Nc2ccc(C(=O)/C=C/c3cccc([N+](=O)[O-])c3)cc2)nnc1-c1c[nH]c2ccccc12,97%,–,86.6%,85.2%,84%,91%,96.4%,103%,–,–
